Results filed as inconclusive are left out. Activity calls are given as the source filed them. Calls follow the shape of the dose curve; as a rule, active = well fitted cell-killing curve with a large enough effect; inconclusive = small, poorly fitted or top-dose-only effect, or effect the other way; inactive = flat fitted curve, though single readings scatter.
What was measured:
Test in all cases: Primary qHTS to identify gynecologic anti-cancer compounds using libraries of approved drugs and bioactive compounds (AID 1345084); also: nearly all actives have a fitted effect of over 55% in size
Details in all cases: Gynecologic cancer cell panel viability, ATPlite luminescence, 48 h; series mostly up to 57.5 µM
OV90 = system: OV90
Outline: (§1)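 ATP-based viability (ATPlite), 1,000 cells/well, 16 h pre-incubation, 48 h compound at 37 C, 5% CO2, 15 min RT before read.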

PA-1 = system: PA-1
Outline: as §1

SKOV3 = system: SKOV3
Outline: as §1

Tov-21-G = system: Tov-21-G
Outline: as §1

Tov112D = system: Tov112D
Outline: as §1
% is scaled to controls: 0 for no effect and ±100 for the full control effect; potency is read from the fitted curve at half-maximal effect.

COc1cc(N)c(Cl)cc1C(=O)NC[C@@H]1CCN2CCC[C@@H]12
inactive: Potency (OV90) | Potency (PA-1) | Potency (SKOV3) | Potency (Tov-21-G) | Potency (Tov112D)

COC(=O)c1cc(OC)cc(OC)c1C(=O)c1c(OC)cc2c(c1O)C1CCCC(C)(O2)O1 (stereo not given)
inactive: Potency (OV90) | Potency (PA-1) | Potency (SKOV3) | Potency (Tov-21-G) | Potency (Tov112D)

C/C1=C\CC[C@]2(C)O[C@@H]2[C@H](O)[C@H](C(C)C)[C@H](OC(=O)/C=C/c2ccccc2)C1
inactive: Potency (OV90) | Potency (PA-1) | Potency (SKOV3) | Potency (Tov-21-G) | Potency (Tov112D)

C=CCC1=C[C@]2(OC)[C@H](C)[C@@H](c3ccc(O)c(OC)c3)O[C@]2(OC)CC1=O
inactive: Potency (OV90) | Potency (PA-1) | Potency (SKOV3) | Potency (Tov-21-G) | Potency (Tov112D)

CC(O)/C=C/C1OC(=O)CC1Nc1ccc(C(=O)O)cc1 (stereo not given)
inactive: Potency (OV90) | Potency (PA-1) | Potency (SKOV3) | Potency (Tov-21-G) | Potency (Tov112D)

COC(=O)CC(O)CC(O)/C=C/c1c(C)ccc2c1C(O)CC(C)C2 (stereo not given)
inactive: Potency (OV90) | Potency (PA-1) | Potency (SKOV3) | Potency (Tov-21-G) | Potency (Tov112D)

C=CC(C)(O)CC/C=C(\C)C(=O)OC1C(O)C(CO)OC(OC(=O)C23CCC(C)(C)CC2C2=CCC4C5(C)CCC(OC6OC(COC7OCC(OC(C)=O)C(O)C7OC7OC(COC(C)=O)C(O)C(O)C7O)C(O)C(O)C6O)C(C)(C)C5CCC4(C)C2(C)C(O)C3O)C1OC1OCC(OC2OCC(O)C(OC3OCC(O)C(O)C3O)C2O)C(O)C1O (stereo not given)
inactive: activity change, negative = cytotoxicity (OV90) -14.1% [at 6.55 µM] | activity change, negative = cytotoxicity (PA-1) -0.479% [at 6.55 µM] | activity change, negative = cytotoxicity (SKOV3) 20.9% [at 6.55 µM] | activity change, negative = cytotoxicity (Tov-21-G) 0.14% [at 6.55 µM] | activity change, negative = cytotoxicity (Tov112D) -2.19% [at 6.55 µM]

O=C(O)c1cn(C2CC2)c2cc(N3C[C@@H]4C[C@H]3CN4)c(F)cc2c1=O
inactive: Potency (OV90) | Potency (PA-1) | Potency (SKOV3) | Potency (Tov-21-G) | Potency (Tov112D)

C[C@@H]1C(=O)O[C@H]2[C@@H](O)C34[C@H]5C[C@@H](C(C)(C)C)C36[C@@H](OC(=O)[C@@H]6O)O[C@@]4(C(=O)O5)[C@@]12O (stereo not given in full)
inactive: Potency (OV90) | Potency (PA-1) | Potency (SKOV3) | Potency (Tov-21-G) | Potency (Tov112D)

COc1ccc(CC2NCCc3c2[nH]c2ccc(C)cc32)cc1OC (stereo not given)
inactive: Potency (OV90) | Potency (PA-1) | Potency (SKOV3) | Potency (Tov-21-G) | Potency (Tov112D)

CC(C)(F)C[C@@H](N[C@@H](c1ccc(-c2ccc(S(C)(=O)=O)cc2)cc1)C(F)(F)F)C(=O)NC1(C#N)CC1
inactive: Potency (OV90) | Potency (PA-1) | Potency (SKOV3) | Potency (Tov-21-G) | Potency (Tov112D)

Cc1cc(Nc2ccc(NC(=O)c3ccc(Nc4ccnc5ccccc45)cc3)cc2)nc(N)n1
active: Potency (OV90) 3.98 µM | Potency (PA-1) 20 µM | Potency (SKOV3) 3.98 µM | Potency (Tov-21-G) 10 µM | Potency (Tov112D) 25.1 µM

C[C@@H]1C(=O)O[C@H](C)[C@H]1CC(=O)[C@](C)(O)[C@H]1CC[C@@]2(O)C3=CC(=O)[C@@H]4C[C@@H](O)[C@@H](O)C[C@]4(C)C3CC[C@]12C (stereo not given in full)
inactive: Potency (OV90) | Potency (PA-1) | Potency (SKOV3) | Potency (Tov-21-G) | Potency (Tov112D)

C=C(C(=O)OC)C1C(O)CC2(C)C(=O)CCC(O)(CO)C2C1O (stereo not given)
inactive: Potency (OV90) | Potency (PA-1) | Potency (SKOV3) | Potency (Tov-21-G) | Potency (Tov112D)

CC(=O)O[C@]1(C(C)=O)CC[C@H]2[C@@H]3C[C@H](C)C4=CC(=O)C=C[C@]4(C)[C@@]3(F)[C@@H](O)C[C@@]21C
inactive: Potency (OV90) | Potency (PA-1) | Potency (SKOV3) | Potency (Tov-21-G) | Potency (Tov112D)

C[C@@H]1CC[C@@]2(OC1)O[C@H]1C[C@H]3[C@@H]4CC=C5C[C@@H](O)CC[C@]5(C)[C@H]4CC[C@]3(C)[C@H]1[C@@H]2C
inactive: Potency (OV90) | Potency (PA-1) | Potency (SKOV3) | Potency (Tov-21-G) | Potency (Tov112D)

COc1ccc(CNC(=O)c2cc(-c3cncc(C)c3)ncc2-c2nccs2)nc1OC
inactive: Potency (OV90) | Potency (PA-1) | Potency (SKOV3) | Potency (Tov-21-G) | Potency (Tov112D)

Cc1ccccc1NC(=O)Nc1ccc(CC(=O)N(C)[C@@H](CC(C)C)C(=O)NCC[C@H](NC(=O)[C@@H]2CCCN2S(=O)(=O)c2cc(Cl)cc(Cl)c2)C(=O)O)cc1
inactive: Potency (OV90) | Potency (PA-1) | Potency (SKOV3) | Potency (Tov-21-G) | Potency (Tov112D)

C=C(F)c1sc(CNCCCNc2cc(=O)c3ccccc3[nH]2)c(C)c1Br
inactive: Potency (OV90) | Potency (PA-1) | Potency (SKOV3) | Potency (Tov-21-G) | Potency (Tov112D)

C[C@@H]1CN(Cc2ncccn2)C[C@H]1c1nc2c(cnn2C2CCOCC2)c(=O)[nH]1
inactive: Potency (OV90) | Potency (PA-1) | Potency (SKOV3) | Potency (Tov-21-G) | Potency (Tov112D)

CC1(c2nc3c(C(N)=O)cccc3[nH]2)CCCN1 (stereo not given)
inactive: Potency (OV90) | Potency (PA-1) | Potency (SKOV3) | Potency (Tov-21-G) | Potency (Tov112D)

From PubChem BioAssay (NCATS)
